# In the OligoGym collection:
# Molecular target: ZNF32
# Test: pooled miR-30 sensor sort-seq; sequence = guide strand
# Settings: shRNA
# Also: reference of the scale not given here.
row,Sequence,sensor-assay potency score (higher = more potent)
1,ATATCTTCCATGACAGTCCAGC,-0.761
2,TCTTCCATGACAGTCCAGCAGG,-1.26
3,TAACGTTAGACTACCTTTTTGC,-0.0672
4,TTGAGGATCCTGTAGCCTCAGA,-1.2
5,TTGAAGAACGCTACATTCTGGG,0.82
6,TATCCCAGCTTGAGGATCCTGT,-0.615
7,TTGATGTGTAACAAGATTGCCT,0.254
8,TGTAGTGTCTTCGAATCTGGGG,0.479
9,TGAATCTTCCTGTAGTGTCTTC,-0.275
10,TTAGACTACCTTTTTGCCGGAA,-0.355
11,TAGTGTCTTCGAATCTGGGGAT,-0.0716
12,TCTTCCTGTAGTGTCTTCGAAT,-1.44

# Molecular target: ZNF343
# Test: as above
# Settings: shRNA
row,Sequence,sensor-assay potency score (higher = more potent)
1,TAGAAGGCAAGCCTTTCGCTTT,-0.611
2,TTGATGAGATCTGAGTTCTGGC,0.144
3,TTGACTTCTGGCTAAAACCTCG,-0.583
4,TTGACTTGTCACAAAAGCCTCG,-0.0132
5,TTTGATGAGATCTGAGTTCTGG,0.519
6,TTGAGGATGGACTTACTTCTAA,-0.709
7,TTTCGCTTTATGATTTTGGGTC,-0.0502
8,ATAGTCTCTACATTTTCCCCAT,-0.495
9,TATCATTAGAAGGCAAGCCTTT,-0.78
10,TTGACTTATGACTAAAGCCTCG,-0.75
11,TTTGACTTATGACTAAAGCCTC,-0.874
12,TACATGTTGACTGAGGAACTGC,-0.356
